# From the supplement of paper PMC11001985
# Compound: C#CCNC(=O)CCSSCCC(=O)NCCc1ccc(C=O)c(C=O)c1
# Experiment: lysine labeling ratio R10:1 (500 µM / 50 µM probe), SILAC-ABPP in living cells; higher = lower intrinsic lysine reactivity toward the probe, active = 2 or less
# Details: HeLa; probe concentrations 500 vs 50 µM
# Procedure, shortened: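 An alkyne-tagged lysine probe with a disulfide linker labelled living HeLa cells in PBS at room temperature at either 50 µM or 500 µM, using SILAC light and heavy cells in forward and reverse label swaps. Lysates were mixed, clicked to biotin-azide, trypsin-digested, enriched on neutravidin, DTT-released, alkylated and measured by LC-MS/MS on a TIMS-TOF Pro. Each lysine's R is the filtered median high-probe/low-probe MS1 peptide ratio, combined as the median over forward and reverse replicates, with 20 as the upper limit.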
# Sequence of UniProt P08962 (P08962 whole entry): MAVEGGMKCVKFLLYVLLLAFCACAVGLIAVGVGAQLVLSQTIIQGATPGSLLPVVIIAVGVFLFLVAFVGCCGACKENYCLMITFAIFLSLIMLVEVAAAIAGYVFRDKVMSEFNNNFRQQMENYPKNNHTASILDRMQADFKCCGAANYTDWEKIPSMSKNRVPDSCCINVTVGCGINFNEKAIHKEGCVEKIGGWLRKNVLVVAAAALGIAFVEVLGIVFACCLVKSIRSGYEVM
# Sequence of UniProt O43707 (O43707 whole entry): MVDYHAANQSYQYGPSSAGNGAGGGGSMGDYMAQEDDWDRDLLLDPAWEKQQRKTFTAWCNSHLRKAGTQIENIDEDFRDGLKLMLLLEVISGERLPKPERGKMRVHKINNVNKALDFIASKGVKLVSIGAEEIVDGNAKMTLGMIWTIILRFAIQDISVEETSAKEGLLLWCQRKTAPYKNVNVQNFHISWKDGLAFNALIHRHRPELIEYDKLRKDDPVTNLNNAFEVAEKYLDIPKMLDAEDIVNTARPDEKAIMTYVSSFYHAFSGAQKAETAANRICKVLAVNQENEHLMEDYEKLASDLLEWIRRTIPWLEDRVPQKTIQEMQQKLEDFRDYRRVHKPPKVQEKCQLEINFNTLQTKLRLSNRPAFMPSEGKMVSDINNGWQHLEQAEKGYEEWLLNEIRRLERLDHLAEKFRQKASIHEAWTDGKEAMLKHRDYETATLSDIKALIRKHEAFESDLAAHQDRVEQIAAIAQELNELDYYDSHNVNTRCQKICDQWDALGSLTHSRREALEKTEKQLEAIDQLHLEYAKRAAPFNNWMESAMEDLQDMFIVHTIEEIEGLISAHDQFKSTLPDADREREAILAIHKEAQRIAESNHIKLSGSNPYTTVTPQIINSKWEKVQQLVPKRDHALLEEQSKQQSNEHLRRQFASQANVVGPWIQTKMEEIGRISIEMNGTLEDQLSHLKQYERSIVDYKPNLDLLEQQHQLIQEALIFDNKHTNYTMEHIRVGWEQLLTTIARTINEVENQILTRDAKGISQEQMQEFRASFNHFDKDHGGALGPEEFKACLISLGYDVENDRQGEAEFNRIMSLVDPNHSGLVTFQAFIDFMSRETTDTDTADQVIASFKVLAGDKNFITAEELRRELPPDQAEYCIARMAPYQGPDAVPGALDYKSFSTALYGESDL
# Sequence of UniProt O43854 (O43854 whole entry): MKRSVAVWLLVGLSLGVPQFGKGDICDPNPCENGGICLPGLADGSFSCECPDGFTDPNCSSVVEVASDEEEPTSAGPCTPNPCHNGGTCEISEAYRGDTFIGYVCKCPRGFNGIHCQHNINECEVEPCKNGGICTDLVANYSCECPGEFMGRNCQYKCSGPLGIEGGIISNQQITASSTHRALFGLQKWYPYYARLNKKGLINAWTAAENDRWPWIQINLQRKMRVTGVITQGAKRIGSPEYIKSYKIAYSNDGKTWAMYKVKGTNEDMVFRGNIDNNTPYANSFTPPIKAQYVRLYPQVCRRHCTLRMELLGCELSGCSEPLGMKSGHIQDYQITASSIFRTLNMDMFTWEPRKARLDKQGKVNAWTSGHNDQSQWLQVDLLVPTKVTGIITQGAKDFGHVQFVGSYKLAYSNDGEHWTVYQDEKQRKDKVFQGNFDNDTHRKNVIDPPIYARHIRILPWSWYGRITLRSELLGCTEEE
# Sequence of UniProt Q13561 (Q13561 whole entry): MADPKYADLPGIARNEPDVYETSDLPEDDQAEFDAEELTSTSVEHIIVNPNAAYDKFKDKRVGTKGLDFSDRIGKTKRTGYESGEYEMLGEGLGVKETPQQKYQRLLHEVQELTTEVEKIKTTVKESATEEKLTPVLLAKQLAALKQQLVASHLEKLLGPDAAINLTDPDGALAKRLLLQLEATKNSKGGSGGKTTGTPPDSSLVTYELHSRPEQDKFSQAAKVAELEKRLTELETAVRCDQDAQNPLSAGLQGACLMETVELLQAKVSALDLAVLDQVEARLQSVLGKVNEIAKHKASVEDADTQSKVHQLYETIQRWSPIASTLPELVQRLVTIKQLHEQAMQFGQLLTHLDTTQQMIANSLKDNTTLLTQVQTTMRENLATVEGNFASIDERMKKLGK
# Sequence of UniProt P48047 (P48047 whole entry): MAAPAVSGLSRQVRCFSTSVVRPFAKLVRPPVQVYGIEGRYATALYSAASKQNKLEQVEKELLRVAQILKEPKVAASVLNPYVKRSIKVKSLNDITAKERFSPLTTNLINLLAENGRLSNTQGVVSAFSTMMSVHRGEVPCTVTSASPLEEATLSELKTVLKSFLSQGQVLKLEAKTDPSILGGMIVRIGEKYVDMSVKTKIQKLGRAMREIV
# Sequence of UniProt P54826 (P54826 whole entry): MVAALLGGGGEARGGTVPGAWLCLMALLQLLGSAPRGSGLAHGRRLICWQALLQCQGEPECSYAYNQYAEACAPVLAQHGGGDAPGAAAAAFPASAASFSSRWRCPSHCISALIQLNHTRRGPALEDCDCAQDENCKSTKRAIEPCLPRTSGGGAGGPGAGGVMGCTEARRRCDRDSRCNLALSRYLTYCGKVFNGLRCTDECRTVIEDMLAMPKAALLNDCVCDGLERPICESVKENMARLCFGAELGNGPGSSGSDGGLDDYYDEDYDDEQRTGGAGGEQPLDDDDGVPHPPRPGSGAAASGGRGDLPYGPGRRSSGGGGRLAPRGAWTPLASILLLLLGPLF
# Sequence of UniProt P08670 (P08670 whole entry): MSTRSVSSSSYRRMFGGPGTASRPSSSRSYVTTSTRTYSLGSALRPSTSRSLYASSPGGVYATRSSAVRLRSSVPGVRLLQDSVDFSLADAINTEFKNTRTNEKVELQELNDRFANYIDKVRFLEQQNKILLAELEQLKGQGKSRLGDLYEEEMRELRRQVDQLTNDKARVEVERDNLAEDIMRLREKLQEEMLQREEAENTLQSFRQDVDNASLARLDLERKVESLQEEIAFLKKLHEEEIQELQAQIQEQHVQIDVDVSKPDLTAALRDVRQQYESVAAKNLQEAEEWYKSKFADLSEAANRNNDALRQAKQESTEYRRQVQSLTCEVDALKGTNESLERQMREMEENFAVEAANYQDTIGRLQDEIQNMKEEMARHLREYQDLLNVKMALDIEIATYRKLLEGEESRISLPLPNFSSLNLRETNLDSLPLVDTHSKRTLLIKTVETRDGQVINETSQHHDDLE
# Sequence of UniProt O60245 (O60245 whole entry): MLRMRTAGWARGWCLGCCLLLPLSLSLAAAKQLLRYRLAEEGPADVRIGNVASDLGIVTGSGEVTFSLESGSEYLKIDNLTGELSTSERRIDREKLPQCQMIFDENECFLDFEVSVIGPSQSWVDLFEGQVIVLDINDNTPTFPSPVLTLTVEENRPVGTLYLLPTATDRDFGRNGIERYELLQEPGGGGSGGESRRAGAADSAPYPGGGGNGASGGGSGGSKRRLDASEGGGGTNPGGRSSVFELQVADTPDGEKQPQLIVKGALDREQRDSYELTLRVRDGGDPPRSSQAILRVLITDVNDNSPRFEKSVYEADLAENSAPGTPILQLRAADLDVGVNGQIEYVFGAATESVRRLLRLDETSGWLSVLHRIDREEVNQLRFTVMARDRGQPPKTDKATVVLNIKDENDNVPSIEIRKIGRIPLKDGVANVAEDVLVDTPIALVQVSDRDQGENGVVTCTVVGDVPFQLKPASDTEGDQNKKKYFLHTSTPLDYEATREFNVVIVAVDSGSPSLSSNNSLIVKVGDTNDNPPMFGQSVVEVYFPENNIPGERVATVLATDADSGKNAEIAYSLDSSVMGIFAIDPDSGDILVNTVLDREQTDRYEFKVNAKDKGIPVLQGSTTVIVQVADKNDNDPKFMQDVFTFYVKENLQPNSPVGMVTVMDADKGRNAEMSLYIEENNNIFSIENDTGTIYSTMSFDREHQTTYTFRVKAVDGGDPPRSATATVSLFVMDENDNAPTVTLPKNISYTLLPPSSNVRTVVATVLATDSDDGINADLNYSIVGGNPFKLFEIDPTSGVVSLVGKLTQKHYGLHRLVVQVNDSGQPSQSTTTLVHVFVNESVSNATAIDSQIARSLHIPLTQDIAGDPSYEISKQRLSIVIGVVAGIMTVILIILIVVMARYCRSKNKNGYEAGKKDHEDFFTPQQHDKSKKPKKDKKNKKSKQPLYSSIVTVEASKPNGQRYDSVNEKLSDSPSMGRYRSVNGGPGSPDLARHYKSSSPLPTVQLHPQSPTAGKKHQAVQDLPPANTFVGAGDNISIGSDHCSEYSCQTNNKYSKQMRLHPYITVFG
# Sequence of UniProt P26599 (P26599 whole entry): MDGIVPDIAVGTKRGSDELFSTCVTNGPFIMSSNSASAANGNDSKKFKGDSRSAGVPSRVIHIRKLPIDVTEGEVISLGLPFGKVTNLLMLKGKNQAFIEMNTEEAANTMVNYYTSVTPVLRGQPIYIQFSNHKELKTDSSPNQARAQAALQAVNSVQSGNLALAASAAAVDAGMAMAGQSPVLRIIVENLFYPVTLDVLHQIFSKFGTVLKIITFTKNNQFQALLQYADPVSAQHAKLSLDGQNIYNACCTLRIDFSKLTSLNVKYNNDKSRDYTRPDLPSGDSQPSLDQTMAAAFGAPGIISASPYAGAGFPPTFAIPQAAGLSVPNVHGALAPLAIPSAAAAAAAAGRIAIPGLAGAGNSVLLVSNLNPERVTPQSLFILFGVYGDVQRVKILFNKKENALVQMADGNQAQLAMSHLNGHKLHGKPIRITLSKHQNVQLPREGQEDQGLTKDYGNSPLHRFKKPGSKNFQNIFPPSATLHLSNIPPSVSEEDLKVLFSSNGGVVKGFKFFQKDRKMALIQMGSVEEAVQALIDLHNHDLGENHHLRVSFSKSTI
row,Target,lysine labeling ratio R10:1
1,IARS (lysine site: K641) (UniProt P41252),1.71 (active)
2,UniProt Q8WXI7 (lysine site: K13246),5.01 (inactive)
3,FLNB (lysine site: K2470) (UniProt O75369),1.78 (active)
4,EDIL3 (lysine site: K235) (UniProt O43854),7.28 (inactive)
5,PTBP1 (lysine site: K428) (UniProt P26599),3.97 (inactive)
6,SUB1 (lysine site: K41) (UniProt P53999),1.41 (active)
7,CD63 (lysine site: K162) (UniProt P08962),4.92 (inactive)
8,UniProt O60245 (lysine site: K484),1.3 (active)
9,VIM (lysine site: K373) (UniProt P08670),7.19 (inactive)
10,RBMX (lysine site: K86) (UniProt P38159),2.06 (inactive)
11,CCT4 (lysine site: K489) (UniProt P50991),2.21 (inactive)
12,UniProt P48047 (lysine site: K98),1.89 (active)
13,GAS1 (lysine site: K140) (UniProt P54826),3.54 (inactive)
14,FAT1 (lysine site: K2562) (UniProt Q14517),1.58 (active)
15,ACTN4 (lysine site: K643) (UniProt O43707),7.08 (inactive)
16,DCTN2 (lysine site: K65) (UniProt Q13561),1.14 (active)
17,IMPDH2 (lysine site: K511) (UniProt P12268),3.35 (inactive)
